An excerpt weighted towards active compounds, which were near 4.2% of everything screened.
TIM10 inh – growth inhibitors of isogenic TIM10 control yeast, primary screen, counter-screen for tim10-1 yeast inhibitor project, luminescence, uHTS; S. cerevisiae TIM10 strain growth, BacTiter-Glo luminescence, 24 h; inhibition, % at 10 µM; hit rate 1.4% among 330,000; AID 463195, 2010;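 active = inhibition of 40% or more at the single tested concentration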;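 also: wild-type TIM10 isogenic control strain grown at permissive 25 °C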
tim10-1 inh – growth inhibitors of tim10-1 mutant yeast, primary screen, luminescence, uHTS | S. cerevisiae tim10-1 ts strain growth, BacTiter-Glo, 24 h | inhibition, % at 20 µM | hit rate 2.2% among 330,000 | AID 463190, 2010;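 active = inhibition of at least 40%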;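 also: mutant grown at 25 °C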
NLRP3 yeast inh – NALP3 inflammasome inhibitors in reconstituted yeast, primary screen, luminescence, uHTS; inhibition, % at 10 µM; Yeast reconstituted NLRP3/ASC/caspase-1, beta-gal luminescence, 24 h; hit rate 0.39% among 330,000;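 active = inhibition of 50% or more; inactive = inhibition below 50%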
tim23-1 inh – growth inhibitors of tim23-1 mutant yeast, primary screen, luminescence, uHTS. inhibition, % at 20 µM. S. cerevisiae tim23-1 growth, BacTiter-Glo luminescence, 24 h. AID 463212, 2010. hit rate 1.3% among 330,000;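 active = growth inhibition of the mutant yeast at or above 50%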;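 also: temperature-sensitive mutant grown at 25 °C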
V-ATPase pH – regulators of yeast V-ATPase proton pumping, primary screen, pHLuorin cytosolic pH fluorescence; S. cerevisiae; response, % at 10 µM; hit rate 0.37% among 350,000; in the data active = response mostly above about 7.3%, no sharp cut-off; inactive = mostly below about 5.4%; also: actives read high
NALP1 yeast inh – NALP1 inflammasome inhibitors in reconstituted yeast, colorimetric, S. cerevisiae, triplicate retest. S. cerevisiae NALP1/ASC/caspase-1 growth, X-gal OD620, 72 h. inhibition, % at 10 µM. AID 2071, 2009. hit rate 0.61% among 280,000; in the data active = inhibition mostly above about 24%, no sharp cut-off; inactive = mostly below about 32%
TIM10 conf – growth inhibitors of wild-type TIM10 yeast, confirmation, counter-screen for tim10-1 synthetic lethality project, single concentration, luminescence, S. cerevisiae; shares compounds with TIM10 inh; S. cerevisiae tim10 strain growth, BacTiter-Glo luminescence, 24 h; inhibition, % at 10 µM; hit rate 63% among 4,600;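 active = inhibition of yeast growth at or above a set limit in either of two replicates at 10 µM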; also: this counterscreen used the strain with wild-type TIM10
Large screens that a line does not name were inactive (follow-up assays come after a bar, where shown).

O=S(=O)(Nc1ccc(-n2cccc2)cc1)c1ccc(Cl)c(Cl)c1	TIM10 inh 45 | TIM10 conf 41
CN(C)c1ccc(/C=C/C(=O)c2ccc3c(c2)OCCO3)cc1[N+](=O)[O-]	TIM10 inh 43.2 (no result: V-ATPase pH) | TIM10 conf inactive
O=C(c1ccccc1)[C@H]1[C@H](c2ccccc2)[C@@]2(N=C(c3ccccc3)OC2=O)C2c3ccccc3C=NN21 (stereo partly drawn)	TIM10 inh 42 (no result: V-ATPase pH) | TIM10 conf inactive
N#Cc1nc(-c2ccco2)oc1NCCc1ccccc1	TIM10 inh 65 | TIM10 conf 57
CCCCCCCc1c(O)nc(SCCN2CCOCC2)[nH]c1=O	none
Cc1ccc(C(=O)C[n+]2cc(-c3ccc(C)cc3)n3c2CCCCC3)cc1	TIM10 inh 46 | TIM10 conf inactive
O=S(Cc1ccc(Br)cc1)Cc1nnc(SCc2c(Cl)cccc2Cl)n1-c1ccccc1 (stereo not drawn)	TIM10 inh 41 (no result: NALP1 yeast inh) | TIM10 conf inactive
O=C(N=C1c2ccccc2CN1c1ccc(F)c(F)c1)c1cccnc1	TIM10 inh 48.6 | TIM10 conf inactive
O=S(=O)(Nc1cccc2ncccc12)c1cccs1	TIM10 inh 43.4 | TIM10 conf 47.9
COc1ccc(OCC(=O)NCCC2=CCCCC2)c([N+](=O)[O-])c1	none
CC(=O)c1ccc(NC(=O)COC(=O)CCC2CCCC2)cc1	none (no result: NALP1 yeast inh)
O=C(Nc1ccc2c(c1)nc1n2CCOC1)c1ccco1	TIM10 inh 46.5 | TIM10 conf inactive
CCCc1ccc(Oc2cn[nH]c2-c2ccc(O)cc2O)cc1	TIM10 inh 44.4 | TIM10 conf 71.7
O=[N+]([O-])CC(c1ccccc1)c1c[nH]c2ccccc12 (stereo not drawn)	TIM10 inh 44.7 (no result: NALP1 yeast inh) | TIM10 conf 54.8
Cc1onc(-c2c(Cl)cccc2Cl)c1C(=O)N1CCN(c2ccccc2)CC1	TIM10 inh 41.7 | TIM10 conf inactive
COC(=O)c1cc(OC)nc2ccc(Br)cc12	none
O=C1COc2ccc(-c3csc(=Nc4ccc(OC(F)F)cc4)n3CC3CCCO3)cc2N1 (stereo not drawn)	TIM10 inh 40.3 | TIM10 conf 38.4
Cn1cccc1C(=O)NC(=O)COC(=O)c1ccc(S(C)(=O)=O)cc1	none (no result: NALP1 yeast inh)
O=C(O)c1cc2nccc(-c3ccc(F)cc3)n2n1	none
COc1cc(C(C[N+](=O)[O-])c2c(C)[nH]c3ccccc23)cc(OC)c1OC (stereo not drawn)	none
Cc1cc(N/N=C/c2ccccc2O)c2ccccc2n1	TIM10 inh 59 | TIM10 conf 27
CCOCCCNC(=O)Cn1cnc2c(cnn2-c2ccc(OC)cc2)c1=O	TIM10 inh 49.9 | TIM10 conf inactive
CCCCN(C(=O)c1[nH]c(C)c(C(=O)OCC)c1C)c1c(N)n(CCCC)c(=O)[nH]c1=O	none (no result: NALP1 yeast inh)
O=C(NCc1ccco1)C1CCCN1C(=O)Nc1ccccc1Cl (stereo not drawn)	none
COc1ccc(NC(=O)N2CCN(c3nc(-c4cccc(OC)c4)cs3)CC2)cc1	TIM10 inh 40 | TIM10 conf 29
Cc1ccc(C)c(Oc2ncnc(N)c2[N+](=O)[O-])c1	none
Cc1ccc(/C=C/C(=O)N2CCN(S(=O)(=O)c3c(C)c(C)cc(C)c3C)CC2)o1	TIM10 inh 41 | TIM10 conf inactive
O=C(CNc1cccc2ccccc12)N/N=C/c1ccc(OC(=O)/C=C/c2ccco2)cc1	none (no result: TIM10 inh, tim10-1 inh, NLRP3 yeast inh, tim23-1 inh)
O=C1NC2(CCCCO2)CO1 (stereo not drawn)	none
CC(=O)C1=C(C)NC(SCC(=O)c2ccc(Cl)cc2)=C(C#N)C1c1ccco1 (stereo not drawn)	none
O=C(CNc1ccc(F)cc1)N/N=C/c1c(O)ccc2ccccc12	TIM10 inh 44 | TIM10 conf 42
C[C@@H]1CN([C@H](C)CO)C(=O)CCCn2nncc2CO[C@H]1CN(C)Cc1cccc2c1OCCCO2	none (no result: TIM10 inh, tim10-1 inh, NLRP3 yeast inh, tim23-1 inh, NALP1 yeast inh)
CN(CC(=O)Nc1ccccc1Cl)C(=O)COC(=O)c1nc(Cl)c(Cl)c(Cl)c1Cl	none
O=C1CCNc2cc3ccccc3cc21	TIM10 inh 42.1 | TIM10 conf inactive
O=C(N/N=C/c1ccco1)c1cccc(N2Cc3ccccc3C2)c1	none
CN(Cc1ccc(F)cc1)S(=O)(=O)c1nnc(NC(=O)c2ccccc2Br)s1	none
COc1ccc(N2C(=O)/C(=C\c3ccco3)N=C2SCC(=O)N(C(C)C)C(C)C)cc1Cl	TIM10 inh 41 | TIM10 conf inactive
CCOc1ccc(/C=N/n2c(SC)nnc2-c2ccccc2)cc1OCC	TIM10 inh 43 | TIM10 conf inactive
COc1ccc(OCc2cc(C(=O)N3C[C@H]4CC[C@H]3C4)no2)c(Cl)c1	none
Cc1ccc(C(=O)CC2(O)C(=O)N(C)c3ccccc32)s1 (stereo not drawn)	none
O=c1cc(-c2ccccc2)c2c(O)cc(O)cc2o1	none
CCOc1ccc2cc(C3CC(c4ccco4)=NN3S(=O)(=O)c3ccccc3)c(Cl)nc2c1 (stereo not drawn)	none
O=C(c1c(Cl)nc2sccn12)N(C(=O)c1c(Cl)nc2sccn12)c1ccc(Cl)cn1	TIM10 inh 42 | TIM10 conf inactive
CC(C)(C)c1ccc(OCCNC(=S)Nc2ccccc2)cc1	TIM10 inh 54, NALP1 yeast inh 30 | TIM10 conf 39
CCCOC(=O)c1ccc(NC(=O)c2ccccc2OC)cc1	none
Cc1ccc2c(C)c(C(=O)NCCc3ccco3)oc2c1C	TIM10 inh 97.2 | TIM10 conf inactive
NC(=O)CN1C(=O)C(O)(CC(=O)/C=C\c2ccc3c(c2)OCO3)c2ccccc21 (stereo not drawn)	none
Cc1ccc2c(nc3s/c(=C/c4cccs4)c(=O)n32)c1C	none (no result: TIM10 inh, tim10-1 inh, NLRP3 yeast inh, tim23-1 inh)
Cc1nc(Nc2c(Cl)cccc2Cl)sc1C(=O)Nc1ccccc1	TIM10 inh 44.5 | TIM10 conf inactive
Cc1cccc(OCC(=O)N(Cc2ccco2)C2CCS(=O)(=O)C2)c1C (stereo not drawn)	none
COC(=O)c1ccc(NC(=O)COc2ccc(S(=O)(=O)NC(C)(C)C)cc2)cc1	none
COC(=O)C1=C(C)N(c2ccc(C)cc2)/C(=C/c2cccs2)C1=O	TIM10 inh 43 | TIM10 conf 32
O=C(N/N=C/c1cc([N+](=O)[O-])ccc1O)NC12CC3CC(CC(C3)C1)C2	TIM10 inh 43.2 | TIM10 conf inactive
CC(C)CCNC(=O)C(CC(C)C)N(Cc1ccc2c(c1)OCO2)C(=O)c1snc(C(N)=O)c1N (stereo not drawn)	none
O=C(C#Cc1ccccc1)c1cccc([N+](=O)[O-])c1	TIM10 inh 72.0 | TIM10 conf 70.3
CCC(C)CCN1CCN=C1Nc1ccccc1 (stereo not drawn)	none (no result: NALP1 yeast inh)
COc1ccccc1-c1c(C)nn2c(N3CCC(C)CC3)cc(C)nc12	TIM10 inh 40 (no result: NALP1 yeast inh) | TIM10 conf 47
c1ccc(C(=C2CCCO2)c2ccccc2)cc1	none (no result: TIM10 inh, tim10-1 inh, NLRP3 yeast inh, tim23-1 inh, NALP1 yeast inh)
Fc1cccc(Cn2cc(C(=S)N3CCCCC3)c3ccccc32)c1	TIM10 inh 48 | TIM10 conf inactive
CC(C)(CO)NC(=S)NCc1ccco1	none
